PAFAH1B2 inh: inhibitors of human PAFAH1B2; AID 492953; inhibition, % at 3.39 µM; hit rate 1.2% among 340,000; recombinant PAFAH1B2, FP-rhodamine activity probe, fluorescence polarization;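 active = inhibition above the mean of all tested compounds plus 3 SD, cut at about 24% in these data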;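 note: 0% = enzyme with DMSO and 100% = wells lacking PAFAH1B2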
pPAFAH inh: inhibitors of human plasma PAF acetylhydrolase (pPAFAH); inhibition, % at 3.39 µM; hit rate 1.5% among 330,000; recombinant pPAFAH, FP-rhodamine probe fluorescence polarization; Q13093;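 active = inhibition above the mean inhibition across the screen plus 3 SD, cut at about 25% in these data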;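 note: inhibitors block binding of the rhodamine activity-based probe so polarization drops; 0% = enzyme with DMSO and 100% = wells lacking pPAFAH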
Fam108B counter: blocks mouse Fam108B hydrolase in RBBP9 counter-screen | hit rate 0.33% among 300,000 | inhibition, % at 9.51 µM | recombinant Fam108B, FP-Rh probe fluorescence polarization | AID 1947;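 active = inhibition above the screen mean inhibition plus 3 SD, computed separately per campaign, cut at about 18% in these data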;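 note: inhibitors lower polarization as less probe binds the enzyme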
PAFAH2 inh: inhibitors of human PAFAH2 | Q99487 | recombinant PAFAH2, FP-rhodamine activity probe, fluorescence polarization | inhibition, % at 3.39 µM | hit rate 0.99% among 340,000;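 active = inhibition above the mean over all tested compounds plus 3 SD, cut at about 30% in these data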;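 note: inhibitors block probe labeling of enzyme so polarization drops; 0% = enzyme with DMSO and 100% = wells lacking PAFAH2 protein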
PAFAH1B3 FP inh: PAFAH1B3 (human) inhibition. Q15102. recombinant PAFAH1B3, FP-rhodamine probe, fluorescence polarization. inhibition, % at 3.39 µM. hit rate 0.28% among 340,000. AID 492972;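 active = inhibition above the screen-wide average of all tested compounds plus 3 SD, cut at about 25% in these data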;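 note: 0% = enzyme with DMSO only and 100% = wells lacking PAFAH1B3 protein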
Target sequence (Q15102 whole entry, looked up): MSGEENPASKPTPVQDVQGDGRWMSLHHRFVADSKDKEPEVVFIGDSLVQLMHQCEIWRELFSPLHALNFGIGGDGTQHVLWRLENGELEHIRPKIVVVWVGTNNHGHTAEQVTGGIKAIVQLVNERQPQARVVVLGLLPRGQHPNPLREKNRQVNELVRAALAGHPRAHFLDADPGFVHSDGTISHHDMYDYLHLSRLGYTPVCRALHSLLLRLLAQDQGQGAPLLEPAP
PME-1 inh: PME-1 (human) inhibition; Q9Y570; recombinant PME-1, FP-Rh probe fluorescence polarization; inhibition, % at 5.9 µM; hit rate 0.53% among 320,000; AID 2130;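 active = inhibition above the campaign mean of all compounds plus 3 SD, cut at about 26% in these data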;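 note: competitive labeling of PME-1 active site by serine hydrolase directed probe; 0% = PME-1 with DMSO and 100% = wells lacking PME-1 enzyme; inhibitors block probe labeling so polarization falls and inhibition rises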
Target sequence (Q9Y570 whole entry, looked up): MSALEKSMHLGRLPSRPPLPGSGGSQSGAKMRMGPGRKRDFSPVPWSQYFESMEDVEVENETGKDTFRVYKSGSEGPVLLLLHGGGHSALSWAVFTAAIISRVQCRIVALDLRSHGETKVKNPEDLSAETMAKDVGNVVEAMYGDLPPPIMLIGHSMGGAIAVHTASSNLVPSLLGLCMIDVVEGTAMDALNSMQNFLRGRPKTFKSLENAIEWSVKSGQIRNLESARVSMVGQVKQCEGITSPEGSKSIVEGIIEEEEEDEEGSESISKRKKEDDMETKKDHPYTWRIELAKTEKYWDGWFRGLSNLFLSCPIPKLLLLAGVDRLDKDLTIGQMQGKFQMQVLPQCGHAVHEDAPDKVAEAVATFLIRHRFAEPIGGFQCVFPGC
Starred values were filed as active, the others as inactive; · = no result given. Shown are actives, neighbours in structure and some others; about 2.8% of the full set was active somewhere.

SMILES	PAFAH1B2 inh	pPAFAH inh	Fam108B counter	PAFAH2 inh	PAFAH1B3 FP inh	PME-1 inh
COCCOC1CCN(Cc2cn(Cc3ccccc3)nc2-c2cc3ccccc3o2)CC1	7	0	4	-4	0	2
O=C(COC(=O)C12CC3CC(CC(Br)(C3)C1)C2)Nc1cccnc1Cl	32*	0	1	6	3	-3
Oc1ccc(/C=C/c2ccnc3ccccc23)cc1	4	8	5	5	14	0
O=C(CN1C(=O)NC(c2ccccc2)(c2ccccc2)C1=O)Nc1ccc2[nH]c(=O)[nH]c2c1	-1	25*	2	-5	0	0
Cc1cnc(NC(=O)C2(c3ccccc3)CC2)s1	29*	3	-1	1	7	0
FC(F)(F)Oc1ccc(Nc2nc(N3CCOCC3)nc(N3CCOCC3)n2)cc1	9	4	2	0	2	-5
CCSc1c([N+](=O)[O-])c(=O)n(-c2ccccc2)c2ccccc12	2	-1	1	2	-4	2
C/C(=N/NC(=O)CN1CCN(S(=O)(=O)c2ccc(C)cc2)CC1)c1cccc(O)c1	25*	4	1	-5	6	0
CC1CCCC(NC(=O)CSc2nncs2)C1C (stereo not drawn)	4	0	·	6	5	0
COc1ccc(OC)c(NC(=O)Nc2nnc(N3CCC(C)CC3)s2)c1	10	16	2	6	4	29*
CCOc1ncccc1C(=O)OCC(=O)Nc1c(C)cc(C)cc1C	5	26*	4	34*	3	2
CCCN(C(=O)CSc1cc(-c2ccccc2)c2ccc(OC)cc2n1)C1CCS(=O)(=O)C1 (stereo not drawn)	0	25*	0	-14	6	-7
Cc1[nH]c2ccc(C(=O)OC(C)C(=O)NC3(C#N)CCCCC3)cc2c1C (stereo not drawn)	3	5	-1	13	0	-1
CCN(c1ccc(OCC(=O)OCC(=O)Nc2ccc(F)c(F)c2F)cc1)S(=O)(=O)c1ccccc1	40*	2	6	4	5	7
CC1CCN(S(=O)(=O)c2cccc(C(=O)NCc3cccs3)c2)CC1	27*	-2	-4	5	0	-12
COc1ccc([C@@H]2CC=C(C(=O)O)[C@H](c3ccccc3)N2S(=O)(=O)c2ccc(C)cc2)cc1OC	5	-1	-3	0	7	-4
Cc1nn(-c2ccccc2)c(Cl)c1/C=N/NC(=O)c1ccccc1NS(=O)(=O)c1cccs1	1	33*	-3	-4	8	10
O=C1CCCC2=C1CC(C(=O)OCc1ccccc1)C(=O)N2Cc1ccccc1 (stereo not drawn)	3	·	·	18	7	·
CC(C)(C#CC(O)(c1ccccc1)c1ccccc1)N1CCCC1	4	-2	3	6	4	0
COc1ccc(N(C(=O)c2ccco2)C(C(=O)NC2CCCC2)c2ccccc2)cc1 (stereo not drawn)	4	34*	-3	0	4	4
CCCCCC(=O)Nc1cc(S(=O)(=O)O)cc2cc(S(=O)(=O)O)cc(O)c12	17	·	·	57*	35*	·
COc1cc(OC)cc(C(=O)OCC(=O)Nc2cccc(S(=O)(=O)NC3=NCCCCC3)c2)c1	8	2	·	-7	8	·
CC1CCN(S(=O)(=O)c2ccc(NC(=O)[C@@H]3CCCN3C(=O)c3cccs3)cc2)CC1	37*	25*	·	1	-6	8
COc1ccccc1OCC(=O)NNC(=O)CSC(=S)N1CCCC1	4	1	·	10	6	-2
CCOc1cc(C=O)ccc1OCCSc1ccc(C)cc1	30*	16	-4	-4	4	4
SMILES	PAFAH1B2 inh	pPAFAH inh	Fam108B counter	PAFAH2 inh	PAFAH1B3 FP inh	PME-1 inh
CCOc1ccc(S(=O)(=O)NCCC(=O)OCC(=O)c2ccc(NC(C)=O)cc2)cc1	-2	7	5	4	0	-3
Cc1ccc(NS(=O)(=O)c2ccc(NC(=O)c3ccccc3C(=O)O)cc2)cc1C	·	26*	-2	·	·	0
O=C(CCS(=O)(=O)c1ccc(Cl)cc1)NCCC1=CCCCC1	10	7	1	0	-3	3
Cc1cccc(C)c1NC(=O)CN(C)C(=O)CN1C(=O)NC2(CCCC2)C1=O	6	8	2	-1	14	-2
O=[N+]([O-])c1ccc(C2Nc3cccc4cccc(c34)N2)cc1	6	0	13	5	19	29*
c1coc(CSSCc2ccco2)c1	17	6	·	50*	30*	-4
COc1ccc(CNC(=O)COc2ccc(S(=O)(=O)N3CCCCC3)cc2)cc1	-1	28*	3	2	2	6
COc1ccc(CCNC(=O)C2CCCN(c3ncnc4c3nc3n4CCCCC3)C2)c(OC)c1 (stereo not drawn)	1	3	0	-7	7	-9
O=C(C[C@H]1C/C=C\CC[C@H](Cc2ccc(F)cc2)C(=O)O[C@@H](c2ccccc2)CNC1=O)N[C@@H](CO)Cc1ccccc1	25*	4	·	8	6	·
O=C(NCCSc1ccccc1)c1ccccc1F	5	1	0	2	1	1
Cc1cccc(/C(N)=N/OC(=O)c2ccc(F)cc2)c1	1	0	-2	22	-2	-4
CCN(CC)C(=O)c1ccc(-c2nnc(Nc3ccc(C(=O)N(C)C)cc3)c3ccccc23)cc1	0	-2	-6	1	8	-2
COc1ccc(C(=O)NC(=S)NCc2ccccc2)cc1OC	4	30*	-2	-2	9	-1
CN1CCC(=O)N(CCSc2ccc(Br)cc2)CC1	26*	8	-2	12	11	0
CSCC[C@H](NC(=O)N1CCn2c1nc1ccccc12)C(=O)NCc1ccc(C)cc1	2	8	1	-1	2	9
Cc1ccc(-n2c(CCC(=O)O)ccc2-c2cccs2)cc1C	6	29*	9	10	8	-4
COc1ccc(-c2noc(N3CCC(C(=O)NC(C)c4ccccc4)CC3)n2)cc1 (stereo not drawn)	3	3	-3	4	-10	-3
O=C(O)c1cccc2c1-c1ccc(Cl)cc1C2=O	5	·	·	2	3	·
COc1cccc(CNC(=O)CCC(=O)N2CCOCC2)c1	3	-1	·	0	4	-3
O=C(N/N=C/c1cc(Cl)cc([N+](=O)[O-])c1O)NC12CC3CC(CC(C3)C1)C2	59*	10	3	53*	22	8
O=C(O)CN1C(=O)/C(=C2\C(=O)N(Cc3ccccc3Cl)c3ccccc32)SC1=S	26*	3	-3	3	9	-11

Screens as filed in PubChem.
